Screen size: about 200,000 compounds; about 720 (0.36%) were called active. About 8% were inconclusive and are not listed. Calls follow the shape of the dose curve; as a rule, active = well fitted activation curve with a large enough effect; inconclusive = small, poorly fitted or top-dose-only effect, or effect the other way, or another doubt; inactive = flat fitted curve, though single readings scatter. The list shows a part of the results.
Potency is read from the fitted curve at half-maximal effect.

For this experiment, the target named is Lysosomal alpha-glucosidase (Homo sapiens) (UniProt P10253). Description: qHTS Assay for Activators of Human alpha-Glucosidase as a Potential Chaperone Treatment of Pompe Disease. Also: nearly all actives have a fitted effect of over 80% in size. The settings on record: purified enzyme, 4-MU-alpha-glucoside fluorescence, 20 min; series mostly up to 76.9 µM. The procedure, abridged: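 Fluorogenic assay, 4 nM enzyme, 400 uM 4-methylumbelliferyl-[…], pH 5.0 citrate/phosphate buffer with 0.005% Tween-20, compounds up to 77 uM, 20 min at room temperature. NaOH/glycine stop, Ex 365/Em 440 nm; AC50 from Hill fits.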
For `C=CCNC(=O)c1c(N)n(-c2cccc(S(N)(=O)=O)c2)c2nc3ccccc3nc12`, the Potency was 25.1 µM (active).

Regarding `COCCN1C=C(C(=O)OC)C(c2cc(Br)c(OC)c(OC)c2)C(C(=O)OC)=C1`, the Potency is 35.5 µM (active).

Consider `N#Cc1cc2ccccc2nc1N`, for which the Potency was 39.8 µM (active).

`COc1cccc(C2CN(c3ccc(F)cc3F)N=C2c2cccs2)c1OC` (stereo unspecified): the Potency is 39.8 µM (active).

In the case of `COc1ccc(-c2cc(=Nc3c(C)n(C)n(-c4ccccc4)c3=O)c3ccccc3o2)cc1`, the Potency is 35.5 µM (active).

Regarding `O=c1c(-c2nnc(SCc3ccc(Cl)cc3Cl)o2)cccn1Cc1ccccc1`, the Potency was 35.5 µM (active).

Consider `Fc1ccc(N2N=C(c3cccs3)CC2c2ccccc2)cc1` (stereo unspecified), for which the Potency was 31.6 µM (active).

With `COc1ccccc1C1CN(c2ccc(F)cc2F)N=C1c1cccs1` (stereo unspecified), the Potency is 28.2 µM (active).

Take `COc1ccc2cc(/C=N/NC(=O)CN(c3ccccc3)S(=O)(=O)c3ccccc3)c(Cl)nc2c1`: the Potency is 35.5 µM (active).

Take `CCCCCCc1cc2cc(S(=O)(=O)c3ccc(F)cc3)c(=O)oc2cc1O`: the Potency was 31.6 µM (active).

As to `COC(=O)C1=CN(C)C=C(C(=O)OC)C1c1ccsc1`, the Potency is 35.5 µM (active).

As for `CCCn1c(=O)[nH]c(=O)c2c(C(=O)OCC)cc(-c3cccs3)nc21`, the Potency was 35.5 µM (active).

Regarding `COCCCNC(=O)c1c(N)n(-c2cccc(S(N)(=O)=O)c2)c2nc3ccccc3nc12`, the Potency was 35.5 µM (active).

`CC(C)c1ccc2oc3nc(N)c(C(=O)O)cc3c(=O)c2c1`: the Potency was 35.5 µM (active).

With `CCCOc1ccc(C2C(C(=O)OC)=CN(CCOC)C=C2C(=O)OC)cc1`, the Potency was 35.5 µM (active).

Take `Nc1nc2nccc(-c3ccc(Cl)cc3)n2n1`: the Potency was 22.4 µM (active).

As for `Cc1cccn2c(=O)c3cc(C#N)c(=O)n(CCCN4CCOCC4)c3nc12`, the Potency is 35.5 µM (active).

Consider `COc1ccc2c(c1)c1ncn(Cc3ccco3)c(=O)c1n2C`, for which the Potency is 35.5 µM (active).

Turning to `O=c1c(-c2nnc(SCc3ccc(Cl)cc3)o2)cccn1Cc1ccccc1`, the Potency is 39.8 µM (active).

Consider `Cc1cc(N2CCOCC2)nc2ccc(NC(=O)CCC(=O)N3CCCC(C)C3)cc12` (stereo unspecified), for which the Potency is 39.8 µM (active).

Regarding `FC(F)(F)c1cc(-c2cccs2)nc2ncnn12`, the Potency was 28.2 µM (active).

`COc1ccccc1C1CN(c2ccccc2)N=C1c1cccs1` (stereo unspecified): the Potency was 39.8 µM (active).

For `Cc1cc(=O)oc2c(CN3CCC(C)CC3)c(O)c(Cl)cc12`, the Potency was 35.5 µM (active).

On to `CCCCC1(C)Nc2ccccc2-c2nc3ccccc3n21` (stereo unspecified), for which the Potency was 35.5 µM (active).

With `COCCn1c(=O)[nH]c(=O)c2c(C(F)(F)F)cc(-c3cccs3)nc21`, the Potency is 28.2 µM (active).

Turning to `O=c1oc2cc(Oc3c([N+](=O)[O-])cc(C(F)(F)F)cc3[N+](=O)[O-])ccc2c2c1CCCC2`, the Potency is 35.5 µM (active).

Consider `CCCCCCc1cc2cc(C(N)=O)c(=N)oc2cc1O`, for which the Potency is 31.6 µM (active).

For `CCOc1ccc(C2C(C(=O)OC)=CN(CCOC)C=C2C(=O)OC)cc1`, the Potency is 35.5 µM (active).

With `CCOC(=O)c1nc2nc(-c3cccs3)cc(C(F)(F)F)n2n1`, the Potency is 14.1 µM (active).

Consider `O=c1c(-c2nnc(SCc3ccc(Cl)c(Cl)c3)o2)cccn1Cc1ccccc1`, for which the Potency was 35.5 µM (active).

Take `O=c1oc2c(CN3CCOCC3)c(O)ccc2c2c1CCC2`: the Potency is 25.1 µM (active).

As for `c1ccc2c(c1)NC1(CCCC1)n1c-2nc2ccccc21`, the Potency is 31.6 µM (active).

On to `CCCn1c(=O)c2c(C(=O)OCC)cc(-c3ccco3)nc2n(CCC)c1=O`, for which the Potency was 35.5 µM (active).

`Cc1cc(N2CCOCC2)nc2ccc(NC(=O)CCC(=O)N3CCCCC3)cc12`: the Potency was 35.5 µM (active).

With `CCOC(=O)C1=CN(C)C=C(C(=O)OCC)C1c1ccsc1`, the Potency is 31.6 µM (active).

As for `N#Cc1cc2c(=O)n3ccccc3nc2n(CCCN2CCOCC2)c1=O`, the Potency was 35.5 µM (active).

`CSc1cnc2c(=O)n(C)c(=O)[nH]c2n1`: the Potency is 35.5 µM (active).

For the compound `O=c1oc2c(CN3CCOCC3)c(O)ccc2c2c1CCCC2`, the Potency is 35.5 µM (active).

As to `CCCCn1c(=O)[nH]c(=O)c2c(C(=O)OCC)cc(-c3cccs3)nc21`, the Potency is 35.5 µM (active).

`C=CCn1c(=O)c(C#N)cc2c(=O)n3ccccc3nc21`: the Potency was 35.5 µM (active).

`Fc1ccc(C2CC(c3cccs3)=NN2c2ccccc2)cc1` (stereo unspecified): the Potency is 31.6 µM (active).

For `Cc1nc2cc3ccccc3cc2c(=O)[nH]1`, the Potency was 25.1 µM (active).

For the compound `O=c1[nH]c(=O)n(Cc2ccccc2)c2nc(-c3ccco3)cc(C(F)(F)F)c12`, the Potency is 31.6 µM (active).

Take `COc1ccc(-c2cc(C(F)(F)F)n3nc(N)nc3n2)cc1`: the Potency was 35.5 µM (active).

As to `CCCCCCc1cc2cc(C(=O)NCc3ccccc3)c(=N)oc2cc1O`, the Potency was 35.5 µM (active).

Consider `COc1ccc(-c2cc3ccc(OCc4nn[nH]n4)cc3oc2=O)cc1`, for which the Potency was 35.5 µM (active).

As to `Cc1cc(=O)oc2c(CN3CCCCC3)c(O)c(Cl)cc12`, the Potency was 31.6 µM (active).

Regarding `CCN1CCN(Cc2c(O)c(Cl)cc3c(C)cc(=O)oc23)CC1`, the Potency was 35.5 µM (active).

As to `Cc1cc(=O)oc2c(CN3CC(C)OC(C)C3)c(O)c(Cl)cc12` (stereo unspecified), the Potency is 10 µM (active).

As to `Nc1nc2nc(-c3ccc(F)cc3)cc(C(F)(F)F)n2n1`, the Potency is 25.1 µM (active).

As for `CC1OC(Oc2ccc3ccc(=O)oc3c2-c2c(O)ccc3cc(Oc4ccc5ccc(=O)oc5c4)c(=O)oc23)C(O)C(O)C1O` (stereo unspecified), the Potency was 39.8 µM (active).

Take `CCCOc1ccc2cc(-c3ccccn3)c(=O)oc2c1`: the Potency was 39.8 µM (active).

In the case of `CCCC1(C)Nc2ccccc2-c2nc3ccccc3n21` (stereo unspecified), the Potency was 31.6 µM (active).

In the case of `Cc1cc(=O)oc2c(CN3CCN(C)CC3)c(O)c(Cl)cc12`, the Potency was 35.5 µM (active).

Regarding `Oc1ccc(N=Cc2ccc(-c3cccs3)s2)cc1`, the Potency is 31.6 µM (active).

In the case of `N#Cc1ccc2c(c1)nc1ccccn12`, the Potency was 35.5 µM (active).

Consider `Nc1nc2nc(-c3cccs3)cc(C(F)(F)F)n2n1`, for which the Potency is 28.2 µM (active).

On to `Fc1ccccc1N1CC(c2ccccc2)C(c2cccs2)=N1` (stereo unspecified), for which the Potency was 35.5 µM (active).

In the case of `CN(C)C(=O)COc1ccc2cc(-c3ccccc3)c(=O)oc2c1`, the Potency was 35.5 µM (active).

As to `CN(C)CCNC(=O)c1cc2c(s1)-c1ccccc1OC2`, the Potency is 6.31 µM (active).

In the case of `O=C(NCc1cccs1)c1cc2c(s1)-c1ccccc1OC2`, the Potency is 39.8 µM (active).

(Values after PubChem BioAssay AID2242 (National Center for Advancing Translational Sciences (NCATS), 2010).)
